# Where “and” joins values, the source holds several entries; their conditions need not be identical. Equal entries are not always repeated. This is part of a sample that, as a whole, favours compounds with a hit. Of some 83,000 tested, about 20% had one in any assay.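 Plates (96-well) were seeded with cells, treated with compound at one concentration, and incubated for 48 hours before percent growth was determined.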 Values without a mark were called inactive. Calls of active or inactive are those of the source.
# Tested on: UACC-62 melanoma
# Assay: NCI-60 one-dose screen, 48 h (100 = growth as untreated, 0 = no growth, -100 = all killed)
# Conditions: 10 µM
# Experimental: Growth inhibition of the UACC-62 human tumor cell line is measured as a screen for anti-cancer activity. Cells are grown in 96 well plates and exposed to the test compound for 48 hours. Compounds are tested at a single concentration, which is 10^-5 M for most compounds. The reported endpoint is percent growth (GI% or GIPRCNT), where numbers from 0 - 100% represent growth inhibition, and numbers from -100% - 0 represent cell death. For example, a value of 40 represents 60% growth inhibition. A value of 0 means no net growth occurred over the course of the experiment. A value of -40 indicates 40% of cells at the beginning of the experiment died by the end of the experiment. A value of -100 means all cells are dead at the end of the experiment.
# NCI-60 Human Tumor Cell Lines Screen was performed using the standard one-dose NCI protocol, which is described in more detail at https://dtp.cancer.gov/discovery_development/nci-60/default.htm.
# Compounds with GIPRCNT values below 10 were considered active. Activity score was based on GIPRCNT using the following formula: […]
# Score is 0 for GIPRCNT values of 100 or above, 50 for GIPRCNT values of 0, and 100 for GIPRCNT values of -100.
row,Compound,growth [%]
1,O=C(Nc1cccc(Br)c1)Oc1cccc2cccnc12,97.5
2,COc1ccc(-c2cscc2N)cc1,43.4
3,CN(C)C(=O)c1ccc(SC(=S)NCc2ccccc2)cc1,103

# Same assay, conditions: 10 µM unless noted
row,Compound,growth
1,O=C(/C=C\c1cc(Br)ccc1O)/C=C/c1cc(Br)ccc1O,-67.5% (active)
2,N#CSCc1ccc(Cl)c(CSC#N)c1,57.3%
3,CC(=O)Nc1cccc2cc(O)ccc12,96.3% and 90.9% and 96.9%
4,COc1ccccc1OC(=O)Oc1ccccc1OC,100% and 96.4%
5,O=[N+]([O-])c1ccc(N=Nc2ccc(O)cc2O)cc1,36.4%
6,CCN(CC)CCOc1ccc(-c2nc3cc(Cl)ccc3s2)cc1,-86.9% (active)
7,O=C(O)c1ccc2c3c(ncnc13)-c1ccccc1C2=O,12.6%
8,Cn1c2ccccc2c2nnc(N/N=C/c3ccccn3)nc21,-6.2% (active)
9,O=C(O)C1C2CC3C(OC(=O)C31)C2Br (stereo unspecified),93.5% and 107%
10,COc1ccc2nc3cc(Cl)ccc3c(NCCNc3c4ccc(Cl)cc4nc4ccc(OC)cc34)c2c1,-88.4% (active)
11,N[C@H](C(=O)O)[C@@H]1CC(Cl)=NO1,22.4% [20 µM]
12,NC(=S)N/N=C/c1ccc(Cl)s1,101%
13,Cn1c2c(c3ccccc31)CCN1C[C@@H]3CCCC[C@H]3C[C@@H]21,18.4%
14,CNc1ccc2c(c1)c1ccccc1n2C,100%
15,N#CSCC(=O)c1ccc(Cl)cc1,51.5%
16,C[n+]1c(/C=C/c2ccc([N+](=O)[O-])cc2)ccc2ccccc21,95.6%
17,Nc1ncnc2c1ncn2C1OC(CO)C(O)C1O (stereo unspecified),110% and 82.7% and 101%
18,CN=C(N)N/N=C(\C)c1ccc2c(c1)Cc1cc(/C(C)=N/NC(N)=NC)ccc1-2,-78.3% (active)

row,Compound,growth
1,CN1c2ccccc2C(C)(C)C12C=Cc1cc(O)ccc1O2 (stereo unspecified),30.2%
2,S=C(N/N=C/c1ccccn1)Nc1ccccn1,1.53% (active)
3,N#Cc1ccc([N+](=O)[O-])o1,95.4%
4,Cc1cc(N)c2ccccc2[n+]1CCCCCCCCCC[n+]1c(C)cc(N)c2ccccc21,-66.5% (active) and 1.93% (active)
5,CN(C)c1ccc(/C=N/N=C(\C#N)[S][Sn]([Cl])([c]2ccccc2)[c]2ccccc2)cc1,34.7%
6,N#CSCc1c(Cl)cccc1Cl,88.5%
7,Cc1ccnc(NC(c2ccccc2)c2ccc3cccnc3c2O)c1 (stereo unspecified),26.3%
8,CCCCCCC(C)c1ccccc1O (stereo unspecified) (tested in a mixture with another compound),99.6%
9,O=C(Nc1cccc(Br)c1)Oc1ccc(Cl)c2cccnc12,-30.4% [100 µM] (active)
10,CC(C)(C)c1ccc(O)c(C2CCCCC2)c1,96.7%
11,O=C(/C=C\c1ccccc1)N1c2ccccc2CC1c1c[nH]c2ccccc12 (stereo unspecified),48.9%
12,CNC(=O)N/N=C/c1ccc([N+](=O)[O-])o1,88.9%
13,O=C(CC1(O)C(=O)Nc2c(Cl)ccc(Cl)c21)c1ccc(Cl)cc1Cl (stereo unspecified),97.8%
14,O=C(Nc1ccccc1)Oc1c(Cl)c(Cl)c(Cl)c(Cl)c1Cl,88.8% and 89.5%
15,CC1=CC(O)C2CC1C2(C)C (stereo unspecified),101% and 105%
16,CCOC(=O)c1c(C)[nH]c(CO)c1C,93.4%
17,Nc1ccc(SSc2ccc(N)cc2)cc1,91.1%

# Same assay, conditions: 100 µM
row,Compound,growth
1,O=C(Nc1cccc(Br)c1)Oc1cccc2cccnc12,11.7%
2,COc1ccc(-c2cscc2N)cc1,-9.3% (active)
3,CN(C)C(=O)c1ccc(SC(=S)NCc2ccccc2)cc1,1.05% (active)
